The record followed here is PubChem BioAssay (EPA / NIEHS).

Several values for one entry are separate records, joined by “and”; a condition that tells them apart may be missing. Equal entries are not always repeated. Inconclusive results are not listed. The source holds several records for some structures; these can differ, active in one and inactive in another. Activity calls are given as the source filed them. Rule for the calls, unless noted: active = hit-call score of the fitted dose curve at least 0.9, where 1 is the maximum; inactive = score below 0.9.

The nature of the first assay: CCTE_Mundy_HCI_Cortical_NOG_BPCount: CCTE's Neurite Outgrowth Assay in rat cortical cells for Branch Point Count, Mundy Lab (AID 2284237).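 For AC50: branch points counted about two days after chemical exposure.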 The gist of the method:
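Measured 50.33 h after dosing, this morphology endpoint uses rat primary cortical cultures labelled for betaIII-tubulin. Branch points are quantified by high-content imaging, with DMSO as negative control and baseline.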
Take `CN(C)C(=S)SSC(=S)N(C)C`: the concentration at half-maximal activity (AC50) was 0.055 µM (active).

Turning to `CNC(=O)ON=CC(C)(C)SC`, the result was inactive.

In the case of `C=CC1(C)OC(=O)N(c2cc(Cl)cc(Cl)c2)C1=O` (stereo unspecified), the call was inactive.

Consider `COP(N)(=O)SC` (stereo unspecified), for which the call was inactive.

With `COP(=S)(OC)Oc1nc(Cl)c(Cl)cc1Cl`, the AC50 was 24.1 µM (active).

Consider `CCCCOC(=O)c1ccccc1C(=O)OCCCC`, for which the result was inactive.

Regarding `C=CCC1=C(C)C(OC(=O)C2C(C=C(C)C)C2(C)C)CC1=O` (stereo unspecified), the molecule was classed as inactive.

Regarding `CCCCNC(=O)n1c(NC(=O)OC)nc2ccccc21`, the AC50 was 10.3 µM (active).

As for `C=CCC1=C(C)[C@@H](OC(=O)[C@@H]2[C@@H](C=C(C)C)C2(C)C)CC1=O`, the molecule was classed as inactive.

As for `CO/C=C(/C(=O)OC)c1ccccc1Oc1cc(Oc2ccccc2C#N)ncn1`, the AC50 was 2.23 µM (active).

Regarding `CC(C)(C)c1ccc(CSc2cnn(C(C)(C)C)c(=O)c2Cl)cc1`, the AC50 was 0.00299 µM (active).

As to `N#Cc1nn(-c2c(Cl)cc(C(F)(F)F)cc2Cl)c(N)c1S(=O)C(F)(F)F` (stereo unspecified), the outcome was inactive.

With `COC(=O)N(OC)c1ccccc1COc1ccn(-c2ccc(Cl)cc2)n1`, the AC50 is 0.116 µM (active).

Consider `Cc1ccc(-c2c(Cl)nc(C#N)n2S(=O)(=O)N(C)C)cc1`, for which the AC50 is 78 µM (active).

A short description of a further assay: CCTE_Mundy_HCI_hNP1_Casp3_7: CCTE's Caspase-Glo 3/7 Assay in human neuroprogenitor cells for Apoptosis, Mundy Lab (AID 2284240). In short, it runs like this: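 Luminescent caspase-3/7 readout, 26.5 h post-dose, in human neural progenitor cells from WA09 embryonic stem cells. Cells grew 40–44 h at 37 °C, 5% CO2 before chemical addition. Activity analysed as signal increase over DMSO baseline.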
In the case of `CN(C)C(=S)SSC(=S)N(C)C`, the AC50 is 87.3 µM (active).

Take `CNC(=O)ON=CC(C)(C)SC`: the call was inactive.

Turning to `C=CC1(C)OC(=O)N(c2cc(Cl)cc(Cl)c2)C1=O` (stereo unspecified), the result was inactive.

Turning to `COP(N)(=O)SC` (stereo unspecified), the molecule was called inactive.

For `COP(=S)(OC)Oc1nc(Cl)c(Cl)cc1Cl`, the result was inactive.

For `CCCCOC(=O)c1ccccc1C(=O)OCCCC`, the call was inactive.

In the case of `C=CCC1=C(C)C(OC(=O)C2C(C=C(C)C)C2(C)C)CC1=O` (stereo unspecified), the result was inactive.

On to `CCCCNC(=O)n1c(NC(=O)OC)nc2ccccc21`, for which the AC50 was 7.6 µM (active).

For `CCOC(=O)CC(SP(=S)(OC)OC)C(=O)OCC` (stereo unspecified), the AC50 was 84.5 µM (active) and the outcome was inactive.

On to `C=CCC1=C(C)[C@@H](OC(=O)[C@@H]2[C@@H](C=C(C)C)C2(C)C)CC1=O`, for which the molecule was called inactive.

`CO/C=C(/C(=O)OC)c1ccccc1Oc1cc(Oc2ccccc2C#N)ncn1`: the molecule was called inactive.

As to `CC(C)(C)c1ccc(CSc2cnn(C(C)(C)C)c(=O)c2Cl)cc1`, the half-maximal activity concentration (AC50) was 9.49 µM (active).

Take `N#Cc1nn(-c2c(Cl)cc(C(F)(F)F)cc2Cl)c(N)c1S(=O)C(F)(F)F` (stereo unspecified): the molecule was classed as inactive.

On to `CCCCC(CC)COC(=O)c1ccccc1C(=O)OCC(CC)CCCC` (stereo unspecified), for which the AC50 was 16.6 µM (active) and 11.1 µM (active).

With `CCOc1cc(Oc2ccc(C(F)(F)F)cc2Cl)ccc1[N+](=O)[O-]`, the AC50 is 52.1 µM (active).

Turning to `COC(=O)N(OC)c1ccccc1COc1ccn(-c2ccc(Cl)cc2)n1`, the concentration at half-maximal activity (AC50) is 33.5 µM (active).

Take `Cc1ccc(-c2c(Cl)nc(C#N)n2S(=O)(=O)N(C)C)cc1`: the AC50 was 89.9 µM (active).

The next assay is described as follows: CCTE_Mundy_HCI_hNP1_CellTiter: CCTE's Cell Titer-Glo 2 Assay in human neuroprogenitor cells for Viability, Mundy Lab (AID 2284241; active = hit-call score of the fitted dose curve at least 0.9, where 1 is the maximum;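 for AC50: a hit is a drop in ATP luminescence versus DMSO meaning reduced viability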). In short, it runs like this: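 Viability read as luminescent ATP content (CellTiter-Glo, 30 min room temperature) twenty-four hours after dosing, relative to DMSO. Cells: WA09-derived hNP1 neuroprogenitors on poly-L-ornithine/laminin, plated 40 to 44 hours before chemical.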
For orientation: ATP-based viability assays read luminescence as a measure of living cells.
`CN(C)C(=S)SSC(=S)N(C)C`: the AC50 is 9.92 µM (active).

Regarding `CNC(=O)ON=CC(C)(C)SC`, the molecule was classed as inactive.

For `C=CC1(C)OC(=O)N(c2cc(Cl)cc(Cl)c2)C1=O` (stereo unspecified), the call was inactive.

With `COP(N)(=O)SC` (stereo unspecified), the outcome was inactive.

In the case of `COP(=S)(OC)Oc1nc(Cl)c(Cl)cc1Cl`, the molecule was classed as inactive.

`C=CCC1=C(C)C(OC(=O)C2C(C=C(C)C)C2(C)C)CC1=O` (stereo unspecified): the call was inactive.

For `CCCCNC(=O)n1c(NC(=O)OC)nc2ccccc21`, the half-maximal activity concentration (AC50) is 10 µM (active).

For the molecule `CCOC(=O)CC(SP(=S)(OC)OC)C(=O)OCC` (stereo unspecified), the AC50 was 72.8 µM (active) and the molecule was called inactive.

On to `C=CCC1=C(C)[C@@H](OC(=O)[C@@H]2[C@@H](C=C(C)C)C2(C)C)CC1=O`, for which the AC50 is 7.56 µM (active).

For `CC(C)(C)c1ccc(CSc2cnn(C(C)(C)C)c(=O)c2Cl)cc1`, the AC50 is 11.5 µM (active).

Take `N#Cc1nn(-c2c(Cl)cc(C(F)(F)F)cc2Cl)c(N)c1S(=O)C(F)(F)F` (stereo unspecified): the molecule was called inactive.

As to `CCCCC(CC)COC(=O)c1ccccc1C(=O)OCC(CC)CCCC` (stereo unspecified), the AC50 is 9.22 µM (active).

Consider `CCOc1cc(Oc2ccc(C(F)(F)F)cc2Cl)ccc1[N+](=O)[O-]`, for which the AC50 was 18.9 µM (active).

`COC(=O)N(OC)c1ccccc1COc1ccn(-c2ccc(Cl)cc2)n1`: the AC50 was 50 µM (active).

For `Cc1ccc(-c2c(Cl)nc(C#N)n2S(=O)(=O)N(C)C)cc1`, the AC50 was 85.4 µM (active).

A short description of another assay: CCTE_Mundy_HCI_Cortical_Synap_Neur_Matur_NeuronCount: CCTE's Synaptogenesis and Neurite Maturation Assay in rat cortical cells for Neuron Count, Mundy Lab (AID 2284242; active = hit-call score of the fitted dose curve at least 0.9, where 1 is the maximum;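 for AC50: neuron number from Hoechst nuclei and MAP2 staining by high-content imaging; hits reduce neuron count versus DMSO baseline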). In short, it runs like this:
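Rat primary cortical cells received AraC at DIV 5 to arrest glia, then were dosed with chemicals at DIV 7 through DIV 12. Fixed cells were stained for nuclei, MAP2 and synaptophysin, and neurons were counted by high-content imaging relative to DMSO.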
Turning to `CN(C)C(=S)SSC(=S)N(C)C`, the AC50 was 0.0653 µM (active).

For `COP(N)(=O)SC` (stereo unspecified), the outcome was inactive.

Regarding `COP(=S)(OC)Oc1nc(Cl)c(Cl)cc1Cl`, the AC50 was 25.7 µM (active).

As to `CCCCOC(=O)c1ccccc1C(=O)OCCCC`, the AC50 was 81.3 µM (active).

As to `CCOC(=O)CC(SP(=S)(OC)OC)C(=O)OCC` (stereo unspecified), the AC50 was 50 µM (active).

As to `C=CCC1=C(C)[C@@H](OC(=O)[C@@H]2[C@@H](C=C(C)C)C2(C)C)CC1=O`, the AC50 is 26.6 µM (active).

As for `CO/C=C(/C(=O)OC)c1ccccc1Oc1cc(Oc2ccccc2C#N)ncn1`, the concentration at half-maximal activity (AC50) is 3.73 µM (active).

As for `CC(C)(C)c1ccc(CSc2cnn(C(C)(C)C)c(=O)c2Cl)cc1`, the AC50 was 0.000347 µM (active).

Regarding `N#Cc1nn(-c2c(Cl)cc(C(F)(F)F)cc2Cl)c(N)c1S(=O)C(F)(F)F` (stereo unspecified), the AC50 was 15 µM (active).

In the case of `CCCCC(CC)COC(=O)c1ccccc1C(=O)OCC(CC)CCCC` (stereo unspecified), the AC50 was 7.31 µM (active) and 5.3 µM (active).

Take `CCOc1cc(Oc2ccc(C(F)(F)F)cc2Cl)ccc1[N+](=O)[O-]`: the AC50 is 15 µM (active).

In the case of `COC(=O)N(OC)c1ccccc1COc1ccn(-c2ccc(Cl)cc2)n1`, the AC50 is 0.0487 µM (active).

Turning to `Cc1ccc(-c2c(Cl)nc(C#N)n2S(=O)(=O)N(C)C)cc1`, the AC50 was 50 µM (active).

For orientation: AC50 means the concentration at which the activity in the assay is half-maximal.
